# Source: PubChem BioAssay (National Center for Advancing Translational Sciences (NCATS))
# Only some compounds are listed: those with a hit (about 4.7% of all), similar ones and a draw of the others.
# D1 agonist = activates the human D1 dopamine receptor; P21728; HEK293 T-REx D1 cells, calcium flux, agonist mode; activation, % at 2 µM; 360,000 compounds, 1% hits; in the data active means activation above about 30%
# Target sequence (P21728 whole entry, looked up): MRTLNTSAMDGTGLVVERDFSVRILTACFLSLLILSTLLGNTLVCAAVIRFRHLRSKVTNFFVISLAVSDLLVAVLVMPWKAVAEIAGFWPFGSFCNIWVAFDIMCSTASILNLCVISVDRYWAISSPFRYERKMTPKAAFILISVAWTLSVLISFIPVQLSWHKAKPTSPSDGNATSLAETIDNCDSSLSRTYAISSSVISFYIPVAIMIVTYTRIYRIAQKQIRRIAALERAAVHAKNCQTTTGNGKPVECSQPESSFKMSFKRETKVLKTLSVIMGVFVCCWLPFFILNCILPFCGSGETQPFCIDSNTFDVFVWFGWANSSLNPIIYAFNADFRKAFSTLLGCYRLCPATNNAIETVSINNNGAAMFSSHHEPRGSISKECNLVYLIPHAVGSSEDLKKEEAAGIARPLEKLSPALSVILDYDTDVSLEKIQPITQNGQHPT
#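 Inducible HEK293 T-REx D1 cells, force-coupled to calcium signalling, were plated at 4000 cells/well with tetracycline and held overnight at 30 C. After no-wash calcium dye loading, compound-evoked calcium rise over 180 s flagged agonists.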
# TRHR enhancer-1 = allosteric enhancers of human TRH receptor; TRHR cells, fluo-8 calcium fluorescence, EC20 TRH enhancement; enhancement, % at 2 µM; 360,000 compounds, 0.66% hits; AID 493056; in the data active means enhancement above about 30%
#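 TRHR-expressing cells loaded with fluo-8 calcium dye were read kinetically (ex 480/em 530) during compound addition, then stimulated with an EC20 of TRH (10 nM final). Enhancement of the Gq-mediated intracellular calcium response was scored.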
# D1 potentiator = human D1 dopamine receptor positive modulation; P21728; HEK293 TREx D1 cells, calcium flux, dopamine EC20 potentiation; potentiation, % at 10 µM; 360,000 compounds, 0.036% hits; AID 504651; in the data active means potentiation above about 30%
# D1 antagonist = blocks dopamine activation of the human D1 receptor. HEK293 TREx D1 cells, calcium flux, dopamine EC80; stronger effect = lower value. P21728. activity change, negative = inhibition, % at 10 µM. 360,000 compounds, 3.2% hits; in the data active means activity change below about -30%
#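 Antagonism measured as reduced calcium response to an EC80 dopamine addition following 180 s compound pre-read; cells were inducible HEK293 Trex D1 plated overnight at 30 C, read kinetically at 1 cycle/sec.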
# TRHR agonist-1 = activates the human TRH receptor; P34981; TRHR cells, calcium flux fluo-8, FDSS agonist mode; activation, % at 2 µM; 360,000 compounds, 0.18% hits; in the data active means activation above about 30%
#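 Fluo-8-loaded TRHR cells; 10 s baseline, compound added, kinetic Ca2+ fluorescence read 1/s, agonist mode.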
# TRHR enhancer-2 = confirmation of human TRH receptor allosteric enhancers | shares compounds with TRHR enhancer-1 | TRH receptor cell assay, enhancer confirmation qHTS | activity change, negative = inhibition, % at 46.1 µM | 970 tested, under 10 active;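 further: compound effect scored on response to added TRH at EC20 of 10 nM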
# TRHR agonist-2 = confirmation of human TRH receptor agonists; TRHR-expressing cells, agonist activation read-out; AID 493078; 970 compounds, 8% hits; Potency, µM (highest dose often 46.1 µM), actives largely listed as activators; shares compounds with TRHR enhancer-1; further: nearly all actives have a fitted effect of over 75% in size
# A number is an active result; – = inactive; ? = inconclusive; · = no result shown. Unless noted, the call rests on the fitted dose curve; in most records, active means well fitted curve in the direction sought with a large enough effect; inconclusive means small, poorly fitted or top-dose-only effect, or another doubt; inactive means no such curve, though single readings can be large; an effect the other way counts as inactive or inconclusive.
SMILES,D1 agonist,TRHR enhancer-1,D1 potentiator,D1 antagonist,TRHR agonist-1,TRHR enhancer-2,TRHR agonist-2
Cc1cccc(OCc2nnc(SC(C)C(=O)O)n2Cc2ccccc2)c1 (stereo not drawn),–,41.4,–,–,–,–,–
Cc1noc(C)c1CSc1nnc2sc3ccccc3n12,–,43,–,–,–,–,–
O=C(CSc1nc2ccccc2c(=O)n1CC1CCCO1)NCC1CCCO1 (stereo not drawn),–,–,–,–,–,·,·
COc1cc(/C=C2\SC(=S)N(N(C)c3ccccc3)C2=O)ccc1O,–,–,–,–,36.5,–,?
O=C(N/N=C/c1c(O)n(-c2ccc(Cl)cn2)c(=O)c2ccccc12)c1ccncc1,45,–,–,–,38,–,21µM
CN(CCCn1c(=S)[nH]c2ncccc2c1=O)Cc1ccccc1,–,46,–,–,–,–,–
CCc1ccc2nc(/N=C(\N)NC(=O)c3ccccc3)nc(C)c2c1,–,45.3,–,–,–,–,–
O=c1ccc2cc3c4c(c2o1)CCCN4CCC3,75.2,–,–,–,47.4,?,20.6µM
CCC1OC23CCCCC2C(C#N)(C(=N)O3)C1(C#N)C#N (stereo not drawn),–,–,–,–,–,·,·
Cc1nnc(NC(=O)c2sc3nc(-c4cccs4)cc(C(F)(F)F)c3c2N)s1,361,–,–,-30,52,–,?
COc1ccc(CNC(=O)c2ccc(S(=O)(=O)N3CCOCC3)cc2)cc1,–,–,–,–,–,·,·
COc1ccc(-n2nc3c(N4CCCC(C(=O)NCc5ccc(C)cc5)C4)nnc(C)c3c2C)cc1 (stereo not drawn),–,–,–,–,–,·,·
Cc1nn(CC(=O)Nc2ccc3c(c2)nc2n3CCN(C3CCCCC3)C2)c(=O)c2ccccc12,–,45.6,–,–,–,–,–
O=[N+]([O-])c1ccc(S(=O)(=O)NCC(c2cccnc2)N2CCc3ccccc32)cc1 (stereo not drawn),–,–,–,–,–,·,·
COc1ccc(C(=O)OCC(=O)NCC2CCCCC2)cc1F,–,41,–,–,–,–,–
CCCN1CNC(=S)N(Cc2ccccc2)C1,–,–,–,–,–,·,·
Cn1c(=O)c(/C=C/c2ccc(F)cc2)nc2ccccc21,–,–,–,–,–,·,·
C/C(CC(=O)Nc1cccc(C(F)(F)F)c1)=N\NC(=O)Cc1ccccc1,–,58,–,–,–,–,–
CC(=O)c1cccc(NC(=O)NCc2ccc3c(c2)OCO3)c1,–,–,–,–,–,·,·
COC(=O)c1nnn(-c2nc(N(C)C)nc(N(C)C)n2)c1C,–,57,–,–,–,–,–
C[C@@H](C(=O)N1CCNCC1)n1cc(CCCN=C(N)N)nn1,–,64,–,–,–,–,–
N#CNC(=Nc1cccc(C(F)(F)F)c1)SCc1ccc(C(=O)O)cc1,–,46.5,–,–,–,–,–
Cc1ccc(C)c(NC(=O)CN(Cc2ccccc2)S(=O)(=O)c2ccc3nc(C)sc3c2)c1,–,–,–,–,–,·,·
NCCSc1c(-c2ccc(F)cc2)[nH]c2ccccc12,–,45,–,–,–,–,?
Cc1nc2c(-c3ccccc3)c(C)nn2c(C)c1CCC(=O)NCc1ccccc1,–,–,–,–,–,·,·
SMILES,D1 agonist,TRHR enhancer-1,D1 potentiator,D1 antagonist,TRHR agonist-1,TRHR enhancer-2,TRHR agonist-2
O=C(CCn1c(=O)c2cccn2c2cccnc21)NCc1cccc(Br)c1,–,–,–,–,–,·,·
Cc1cccc(NC(=O)Nc2cccs2)c1C,–,–,–,–,–,·,·
Cc1cc(-c2ccc(C)c(S(=O)(=O)N(C)c3ccc(C)c(C)c3)c2)on1,–,–,–,–,–,·,·
CCCCN(CCCC)CC(O)Cn1cc(/C=C/C(=O)c2ccccc2)c2ccccc21 (stereo not drawn),–,–,–,–,–,·,·
Cc1cc(C)c(OCCCNC2CCCC2)c(Br)c1,–,–,–,–,–,·,·
COc1cc(OC)c(OC)cc1/C=C1\Oc2cc(OS(C)(=O)=O)ccc2C1=O,52.6,–,–,–,37.6,–,?
